Data taken from the supplement of paper PMC12494721.
Counter-ions that a name gives are not always drawn.

Key:
Details in all cases: incubation time: 27 h, anaerobic, 37 °C;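 for the amine columns active = adjusted P below 0.05 in both replicates with a change the same way and a mean fold change under 0.8 or over 1.25; inactive = the rest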
[1] = system: Clostridium sporogenes DSM 1664; test: growth (OD595) fold change vs plate DMSO controls (fold change (ratio)); higher = more growth
In short: (§1)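 The 96-well mGAM cultures had been kept anaerobic for 27 h at 37 °C before being shaken and read at 595 nm. Blank subtraction, compound background correction with 20 µM compound solutions in water, and a calibration factor of 5 turned the readings into OD. Growth is given as the fold change versus the median of plate DMSO controls. Fold changes above 1.5 were set to NA, and the values are means of 2 biological replicates.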

Escherichia coli IAI1 [2] = test: as above
In short: as §1

[3] = system: Klebsiella aerogenes DSM 30053; test: as above
In short: as §1

[4] = system: Ruminococcus gnavus DSM 108212; test: as above
In short: as §1

[5] = system: Klebsiella aerogenes DSM 30053; test: fold change of Histamine concentration vs plate DMSO controls (fold change (ratio)); higher = more amine produced, active = hit call of the paper (significant change in both replicates, either direction)
In short: (§2)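 Amine values are fold changes relative to DMSO-only wells on the same plate. They derive from 27 h, 37 °C anaerobic mGAM cultures of four gut bacterial strains in 80 µL wells, dosed at 20 µM final, or 50 µM final for sweeteners. Extraction of the whole culture, LC–triple-quadrupole MS in dynamic MRM mode, external calibration curves and within-batch drift correction were used, with 2 biological replicates averaged.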

[6] = system: Clostridium sporogenes DSM 1664; test: fold change of Tryptamine concentration vs plate DMSO controls (fold change (ratio)); higher = more amine produced, active = hit call of the paper (significant change in both replicates, either direction)
In short: as §2

[7] = system: Ruminococcus gnavus DSM 108212; test: as above
In short: as §2

Escherichia coli IAI1 [8] = test: fold change of Putrescine concentration vs plate DMSO controls (fold change (ratio)); higher = more amine produced, active = hit call of the paper (significant change in both replicates, either direction)
In short: as §2

[9] = system: Klebsiella aerogenes DSM 30053; test: as above
In short: as §2

Escherichia coli IAI1 [10] = test: fold change of Cadaverine concentration vs plate DMSO controls (fold change (ratio)); higher = more amine produced, active = hit call of the paper (significant change in both replicates, either direction)
In short: as §2

[11] = system: Klebsiella aerogenes DSM 30053; test: as above
In short: as §2

[12] = system: Ruminococcus gnavus DSM 108212; test: fold change of 2-Phenylethylamine concentration vs plate DMSO controls (fold change (ratio)); higher = more amine produced, active = hit call of the paper (significant change in both replicates, either direction)
In short: as §2

| SMILES | growth [1] | growth (Escherichia coli IAI1 [2]) | growth [3] | growth [4] | fold change of Histamine concentration [5] | fold change of Tryptamine concentration [6] | fold change of Tryptamine concentration [7] | fold change of Putrescine concentration (Escherichia coli IAI1 [8]) | fold change of Putrescine concentration [9] | fold change of Cadaverine concentration (Escherichia coli IAI1 [10]) | fold change of Cadaverine concentration [11] | fold change of 2-Phenylethylamine concentration [12] |
| --- | --- | --- | --- | --- | --- | --- | --- | --- | --- | --- | --- | --- |
| CC(=O)N(CC(O)CN(C(C)=O)c1c(I)c(C(=O)NCC(O)CO)c(I)c(C(=O)NCC(O)CO)c1I)c1c(I)c(C(=O)NCC(O)CO)c(I)c(C(=O)NCC(O)CO)c1I (centres undefined) [Iodixanol] (20 µM) | 0.85 | 0.989 | 1.03 | 1.01 | 0.962 (inactive) | 1.02 (inactive) | 0.886 (inactive) | 1.04 (inactive) | 1 (inactive) | 0.988 (inactive) | 0.991 (inactive) | 0.815 (inactive) |
| CC(=O)OCC(=O)[C@@]12N=C(C)O[C@@H]1C[C@H]1[C@@H]3CCC4=CC(=O)C=C[C@]4(C)[C@H]3[C@@H](O)C[C@@]12C [Deflazacort] (20 µM) | 0.981 | 0.976 | 0.986 | 0.905 | 1 (inactive) | 1.02 (inactive) | 1.07 (inactive) | 1.03 (inactive) | 1 (inactive) | 0.993 (inactive) | 0.991 (inactive) | 1.1 (inactive) |
| OCCOCCN1CCN(C(c2ccccc2)c2ccc(Cl)cc2)CC1 (centres undefined) [Hydroxyzine dihydrochloride] (20 µM) | 1.07 | 1.01 | 1.05 | 0.906 | 0.909 (inactive) | 1.01 (inactive) | 1.02 (inactive) | 0.98 (inactive) | 0.966 (inactive) | 0.968 (inactive) | 1.02 (inactive) | 1.06 (inactive) |
| CCN1CCN(Cc2ccc(Nc3ncc(F)c(-c4cc(F)c5nc(C)n(C(C)C)c5c4)n3)nc2)CC1 [Abemaciclib] (20 µM) | 0.975 | 1 | 1.04 | 1.19 | 1.02 (inactive) | 1 (inactive) | 1 (inactive) | 0.983 (inactive) | 1.01 (inactive) | 1.03 (inactive) | 0.993 (inactive) | 1.02 (inactive) |
| CO[C@@]1(NC(=O)Cc2cccs2)C(=O)N2C(C(=O)O)=C(COC(N)=O)CS[C@@H]21 [Cefoxitin sodium salt] (20 µM) | 0 | 0.00646 | 1.45 | 0 | 1.21 (inactive) | 0.0449 (active) | 0.0768 (active) | 0.153 (active) | 1.09 (inactive) | 0.623 (active) | 1.11 (inactive) | 0.0566 (active) |
| CCCCC1(COC(=O)CCC(=O)O)C(=O)N(c2ccccc2)N(c2ccccc2)C1=O [Suxibuzone] (20 µM) | 0.913 | 1.04 | 1.06 | 1.12 | 0.877 (inactive) | 1.07 (inactive) | 0.929 (inactive) | 0.993 (inactive) | 0.987 (inactive) | 0.957 (inactive) | 1 (inactive) | 0.906 (inactive) |
| O=c1[nH]cnc2c1ncn2[C@@H]1O[C@H](CO)[C@@H](O)[C@H]1O [Inosine] (20 µM) | 0.976 | 1.01 | 1.01 | 0.919 | 1.01 (inactive) | 1.06 (inactive) | 0.997 (inactive) | 1.02 (inactive) | 1.02 (inactive) | 1.01 (inactive) | 0.997 (inactive) | 0.963 (inactive) |
| CCCCc1cc2ccccc2c(OCCN(C)C)n1 [Dimethisoquin hydrochloride] (20 µM) | 0.969 | 1.01 | 1.1 | 0.962 | 0.872 (inactive) | 0.946 (inactive) | 0.91 (inactive) | 1.07 (inactive) | 0.983 (inactive) | 1.06 (inactive) | 0.994 (inactive) | 0.96 (inactive) |
| C#CCN(C)CCCOc1ccc(Cl)cc1Cl [Clorgyline hydrochloride] (20 µM) | 1.02 | 0.993 | 0.95 | 0.97 | 1.04 (inactive) | 0.96 (inactive) | 0.971 (inactive) | 0.968 (inactive) | 0.984 (inactive) | 0.983 (inactive) | 0.991 (inactive) | 0.974 (inactive) |
| CN1CCC(=C2c3ccccc3C=Cc3ccccc32)CC1 [Cyproheptadine hydrochloride] (20 µM) | 0.683 | 1.01 | 0.98 | 1.15 | 1.03 (inactive) | 1.18 (inactive) | 0.98 (inactive) | 0.969 (inactive) | 0.996 (inactive) | 0.973 (inactive) | 0.999 (inactive) | 1 (inactive) |
| O=C1CC[C@@H](C(=O)N2CSC[C@H]2C(=O)O)N1 [Pidotimod] (20 µM) | 1.31 | 0.987 | 1.02 | 1.09 | 0.983 (inactive) | 0.982 (inactive) | 1.02 (inactive) | 0.979 (inactive) | 0.992 (inactive) | 1.01 (inactive) | 0.999 (inactive) | 1.04 (inactive) |
| CC[N+]1(CC)CCC(=C(c2ccccc2)c2ccccc2)C1C (centres undefined) [Prifinium Bromide] (20 µM) | 1.1 | 1.08 | 1.04 | 0.925 | 0.982 (inactive) | 1.02 (inactive) | 0.907 (inactive) | 1.07 (inactive) | 1 (inactive) | 0.989 (inactive) | 1.01 (inactive) | 0.85 (inactive) |
| CC(=O)Nc1ccc(CC(=O)O)cc1 [Actarit] (20 µM) | 0.864 | 0.972 | 1.03 | 1.11 | 1.02 (inactive) | 1.03 (inactive) | 0.992 (inactive) | 1.35 (inactive) | 1 (inactive) | 0.96 (inactive) | 1.01 (inactive) | 0.944 (inactive) |
| CCCc1nn(C)c2c(=O)[nH]c(-c3cc(S(=O)(=O)N4CCN(C)CC4)ccc3OCC)nc12 [Sildenafil] (20 µM) | 1.23 | 1.01 | 1.02 | 1.14 | 0.993 (inactive) | 1.06 (inactive) | 1.15 (inactive) | 0.921 (inactive) | 0.98 (inactive) | 0.87 (inactive) | 1.04 (inactive) | 1.24 (inactive) |
| CCCCOC(=O)c1ccc(N)cc1 [Butamben] (20 µM) | 1.36 | 1 | 1.01 | 0.962 | 1 (inactive) | 1.04 (inactive) | 0.94 (inactive) | 0.935 (inactive) | 0.988 (inactive) | 1.01 (inactive) | 0.999 (inactive) | 0.915 (inactive) |
| Nc1ccc(S(=O)(=O)c2ccc(N)cc2)cc1 [Dapsone] (20 µM) | 1.06 | 1.02 | 0.979 | 1.2 | 0.967 (inactive) | 1.03 (inactive) | 0.982 (inactive) | 1.04 (inactive) | 0.981 (inactive) | 1.02 (inactive) | 1 (inactive) | 1.04 (inactive) |
| Cc1nc2n(c(=O)c1CCN1CCC(c3noc4cc(F)ccc34)CC1)CCCC2 [Risperidone] (20 µM) | 1 | 1 | 1 | 1.02 | 1.04 (inactive) | 0.962 (inactive) | 0.931 (inactive) | 1.33 (inactive) | 1.05 (inactive) | 0.952 (inactive) | 1.01 (inactive) | 0.878 (inactive) |
| COc1ccccc1OCC(O)CO (centres undefined) [Guaifenesin] (20 µM) | 1.09 | 0.954 | 0.98 | 1.03 | 1.05 (inactive) | 1.04 (inactive) | 1.05 (inactive) | 1.04 (inactive) | 1.01 (inactive) | 0.991 (inactive) | 0.988 (inactive) | 1.1 (inactive) |
| Cn1c([N+](=O)[O-])cnc1COC(N)=O [Ronidazole] (20 µM) | 0.00699 | 1.05 | 0.963 | 0.0625 | 0.617 (active) | 0.0193 (active) | 0.0355 (active) | 0.99 (inactive) | 0.97 (inactive) | 1.17 (inactive) | 1.03 (inactive) | 0.0387 (active) |
| CCCCC1=NC2(CCCC2)C(=O)N1Cc1ccc(-c2ccccc2-c2nnn[nH]2)cc1 [Irbesartan] (20 µM) | 1.11 | 1.03 | 1.01 | 1.21 | 1.05 (inactive) | 0.968 (inactive) | 0.947 (inactive) | 1.02 (inactive) | 1.01 (inactive) | 1.01 (inactive) | 0.995 (inactive) | 0.929 (inactive) |
| CO[C@@H]1[C@@H](O[C@@H]2O[C@H](C)[C@@H](O[C@H]3C[C@@](C)(O)[C@@H](OC(=O)CC(C)C)[C@H](C)O3)[C@H](N(C)C)[C@H]2O)[C@@H](CC=O)C[C@@H](C)[C@@H](O)/C=C/C=C/C[C@@H](C)OC(=O)C[C@H]1OC(C)=O [Josamycin] (20 µM) | 0.00305 | 0.881 | 0.953 | 0.124 | 0.572 (inactive) | 0.0546 (active) | 0.135 (active) | 0.708 (inactive) | 1.08 (inactive) | 1.34 (active) | 1.06 (inactive) | 0.116 (active) |
| CNC1(C)C2CCC(C2)C1(C)C (centres undefined) [Mecamylamine hydrochloride] (20 µM) | 1.03 | 1.06 | 1.02 | 1.17 | 1.02 (inactive) | 1.06 (inactive) | 1.03 (inactive) | 0.992 (inactive) | 0.994 (inactive) | 0.968 (inactive) | 1 (inactive) | 1.06 (inactive) |
